# Reference: PMC7862700, “An all-to-all approach to the identification of sequence-specific readers for epigenetic DNA modifications on cytosine”
# How the values were obtained:
# Test in all cases: DAPPL (digital affinity profiling via proximity ligation, sequencing); 10 mM Tris-HCl pH 7.5, 50 mM NaCl, 1 mM DTT, 4% glycerol, room temperature, 30 min; GST-TFs on glutathione beads, 16-mer random dsDNA library, 0.1% formaldehyde crosslink after washing; high values mean tight binding
# FLI1 = biological target: T1, FLI1 (Homo sapiens, UniProt Q01543 1-452); conditions: protein: recombinant; tags: N-terminal GST; dsDNA, one strand shown
# T1 sequence: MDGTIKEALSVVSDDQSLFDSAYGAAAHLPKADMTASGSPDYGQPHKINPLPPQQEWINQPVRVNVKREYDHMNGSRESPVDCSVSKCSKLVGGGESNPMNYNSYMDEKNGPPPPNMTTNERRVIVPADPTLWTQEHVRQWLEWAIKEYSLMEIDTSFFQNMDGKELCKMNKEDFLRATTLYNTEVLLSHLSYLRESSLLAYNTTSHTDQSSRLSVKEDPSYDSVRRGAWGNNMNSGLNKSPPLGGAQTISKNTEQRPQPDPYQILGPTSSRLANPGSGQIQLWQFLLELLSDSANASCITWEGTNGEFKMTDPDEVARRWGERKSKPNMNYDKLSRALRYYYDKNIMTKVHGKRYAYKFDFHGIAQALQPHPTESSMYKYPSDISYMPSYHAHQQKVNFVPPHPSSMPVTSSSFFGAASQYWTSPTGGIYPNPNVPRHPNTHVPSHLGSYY
# In short: (§1)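 After expression in yeast as GST fusions, human transcription factors were bound to glutathione beads, DNA-barcoded and mixed with a tag-only sample. The pools were incubated with 200 nmole of a 16-mer random double-stranded DNA library in Tris/NaCl/DTT/glycerol buffer (30 min, room temperature), washed and crosslinked with 0.1% formaldehyde. Proximity ligation with BsaI/T4 ligase ran for 1 h at 37 °C, before PCR amplification and sequencing on an Illumina NextSeq500. Binding signal is a hexamer's read frequency for a factor divided by its frequency for the tag-only sample.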
# ELK1 = biological target: T2, ELK1 (Homo sapiens, UniProt P19419 1-428); conditions: protein: recombinant; tags: N-terminal GST; dsDNA, one strand shown
# T2 sequence: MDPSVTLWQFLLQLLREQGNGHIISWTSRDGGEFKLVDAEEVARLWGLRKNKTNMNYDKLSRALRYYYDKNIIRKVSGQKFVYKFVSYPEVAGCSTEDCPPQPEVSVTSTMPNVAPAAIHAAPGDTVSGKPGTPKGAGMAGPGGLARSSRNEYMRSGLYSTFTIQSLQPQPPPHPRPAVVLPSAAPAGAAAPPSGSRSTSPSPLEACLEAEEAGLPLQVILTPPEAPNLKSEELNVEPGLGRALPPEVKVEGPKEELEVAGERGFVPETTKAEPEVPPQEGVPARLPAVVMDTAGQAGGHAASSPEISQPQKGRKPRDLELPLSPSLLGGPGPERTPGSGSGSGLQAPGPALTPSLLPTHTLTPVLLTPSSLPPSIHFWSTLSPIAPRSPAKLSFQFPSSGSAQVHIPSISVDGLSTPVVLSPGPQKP
# In short: as §1
# GABPA = biological target: T3, GABPA (Homo sapiens, UniProt Q06546 1-454); conditions: protein: recombinant; tags: N-terminal GST; dsDNA, one strand shown
# T3 sequence: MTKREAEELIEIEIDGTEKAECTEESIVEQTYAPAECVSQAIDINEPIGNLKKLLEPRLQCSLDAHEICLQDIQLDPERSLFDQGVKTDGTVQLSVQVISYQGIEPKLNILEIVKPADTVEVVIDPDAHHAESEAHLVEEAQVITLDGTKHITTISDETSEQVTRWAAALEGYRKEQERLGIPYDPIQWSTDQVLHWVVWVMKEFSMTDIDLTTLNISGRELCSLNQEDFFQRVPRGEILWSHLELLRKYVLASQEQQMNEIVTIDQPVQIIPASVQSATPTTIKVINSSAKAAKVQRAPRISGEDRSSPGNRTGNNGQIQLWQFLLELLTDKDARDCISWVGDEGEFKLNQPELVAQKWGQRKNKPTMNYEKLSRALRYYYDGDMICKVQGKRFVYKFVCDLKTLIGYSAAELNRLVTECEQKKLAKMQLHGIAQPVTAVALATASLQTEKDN
# In short: as §1
# ERG = biological target: T4, ERG (Homo sapiens, UniProt P11308 1-479); conditions: protein: recombinant; tags: N-terminal GST; dsDNA, one strand shown
# T4 sequence: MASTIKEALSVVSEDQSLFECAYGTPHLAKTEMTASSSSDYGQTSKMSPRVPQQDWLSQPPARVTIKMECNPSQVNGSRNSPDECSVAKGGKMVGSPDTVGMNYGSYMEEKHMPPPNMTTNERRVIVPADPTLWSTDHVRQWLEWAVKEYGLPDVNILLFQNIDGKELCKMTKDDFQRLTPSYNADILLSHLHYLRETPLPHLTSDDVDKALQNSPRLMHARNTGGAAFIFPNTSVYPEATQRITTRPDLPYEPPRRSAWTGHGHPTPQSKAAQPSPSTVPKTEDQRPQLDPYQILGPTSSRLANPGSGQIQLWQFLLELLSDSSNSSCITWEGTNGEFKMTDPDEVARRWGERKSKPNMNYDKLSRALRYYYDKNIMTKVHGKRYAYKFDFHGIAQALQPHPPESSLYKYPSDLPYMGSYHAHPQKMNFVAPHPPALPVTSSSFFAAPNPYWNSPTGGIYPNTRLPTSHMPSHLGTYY
# In short: as §1
# ELF1 = ELF1 (Homo sapiens, UniProt P32519 1-619); conditions: protein: recombinant; tags: N-terminal GST; dsDNA, one strand shown
# In short: as §1
# EHF = biological target: T5, EHF (Homo sapiens, UniProt Q9NZC4 1-300); conditions: protein: recombinant; tags: N-terminal GST; dsDNA, one strand shown
# T5 sequence: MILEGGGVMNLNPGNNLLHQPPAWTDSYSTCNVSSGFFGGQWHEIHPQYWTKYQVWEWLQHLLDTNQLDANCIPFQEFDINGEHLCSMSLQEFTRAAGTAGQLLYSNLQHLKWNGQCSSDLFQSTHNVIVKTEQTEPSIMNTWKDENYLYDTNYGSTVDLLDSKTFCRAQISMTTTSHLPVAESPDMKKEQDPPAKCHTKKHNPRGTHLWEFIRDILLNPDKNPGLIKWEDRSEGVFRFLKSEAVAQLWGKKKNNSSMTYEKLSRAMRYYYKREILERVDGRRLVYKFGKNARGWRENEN
# In short: as §1
# SPI1 = SPI1 (Homo sapiens, UniProt P17947 1-270); conditions: protein: recombinant; tags: N-terminal GST; dsDNA, one strand shown
# In short: as §1
# SPIB = SPIB (Homo sapiens, UniProt Q01892 1-262); conditions: protein: recombinant; tags: N-terminal GST; dsDNA, one strand shown
# In short: as §1
# ELK3 = biological target: T6, ELK3 (Homo sapiens, UniProt P41970 1-407); conditions: protein: recombinant; tags: N-terminal GST; dsDNA, one strand shown
# T6 sequence: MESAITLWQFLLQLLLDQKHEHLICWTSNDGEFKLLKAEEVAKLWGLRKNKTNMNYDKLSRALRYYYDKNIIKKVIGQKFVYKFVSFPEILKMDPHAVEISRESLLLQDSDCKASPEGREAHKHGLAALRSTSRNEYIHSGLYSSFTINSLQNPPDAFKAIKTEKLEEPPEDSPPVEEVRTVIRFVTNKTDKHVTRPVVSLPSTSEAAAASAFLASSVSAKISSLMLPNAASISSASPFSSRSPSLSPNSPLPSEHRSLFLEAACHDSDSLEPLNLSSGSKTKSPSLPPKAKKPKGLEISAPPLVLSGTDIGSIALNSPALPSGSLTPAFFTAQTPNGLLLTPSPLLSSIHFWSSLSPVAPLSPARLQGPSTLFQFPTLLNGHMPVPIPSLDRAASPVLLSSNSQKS
# In short: as §1
# FEV = biological target: T7, FEV (Homo sapiens, UniProt Q99581 1-238); conditions: protein: recombinant; tags: N-terminal GST; dsDNA, one strand shown
# T7 sequence: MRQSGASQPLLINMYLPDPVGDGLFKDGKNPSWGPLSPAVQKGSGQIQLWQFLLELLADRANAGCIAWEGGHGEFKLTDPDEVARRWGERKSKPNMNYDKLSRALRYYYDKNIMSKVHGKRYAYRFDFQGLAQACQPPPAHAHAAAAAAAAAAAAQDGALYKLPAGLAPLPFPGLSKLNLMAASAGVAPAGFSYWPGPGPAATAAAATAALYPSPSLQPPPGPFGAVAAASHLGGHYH
# In short: as §1
# ETV5 = ETV5 (Homo sapiens, UniProt P41161 1-510); conditions: protein: recombinant; tags: N-terminal GST; dsDNA, one strand shown
# In short: as §1
# HSF1 = HSF1 (Homo sapiens, UniProt Q00613 1-529); conditions: protein: recombinant; tags: N-terminal GST; chain copies: 3; dsDNA, one strand shown
# In short: as §1
# SPIC = biological target: T8, SPIC (Homo sapiens, UniProt Q8N5J4 1-248); conditions: protein: recombinant; tags: N-terminal GST; dsDNA, one strand shown
# T8 sequence: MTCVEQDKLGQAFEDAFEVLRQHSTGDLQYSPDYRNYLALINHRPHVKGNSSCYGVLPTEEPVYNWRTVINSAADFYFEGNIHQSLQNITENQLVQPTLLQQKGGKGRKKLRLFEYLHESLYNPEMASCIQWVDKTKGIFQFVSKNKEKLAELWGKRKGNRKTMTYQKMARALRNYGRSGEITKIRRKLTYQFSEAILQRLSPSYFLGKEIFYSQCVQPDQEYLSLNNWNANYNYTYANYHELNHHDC
# In short: as §1
# ELF4 = ELF4 (Homo sapiens, UniProt Q99607 1-663); conditions: protein: recombinant; tags: N-terminal GST; dsDNA, one strand shown
# In short: as §1
# ELK4 = biological target: T9, ELK4 (Homo sapiens, UniProt P28324-2 1-405); conditions: protein: recombinant; tags: N-terminal GST; dsDNA, one strand shown
# T9 sequence: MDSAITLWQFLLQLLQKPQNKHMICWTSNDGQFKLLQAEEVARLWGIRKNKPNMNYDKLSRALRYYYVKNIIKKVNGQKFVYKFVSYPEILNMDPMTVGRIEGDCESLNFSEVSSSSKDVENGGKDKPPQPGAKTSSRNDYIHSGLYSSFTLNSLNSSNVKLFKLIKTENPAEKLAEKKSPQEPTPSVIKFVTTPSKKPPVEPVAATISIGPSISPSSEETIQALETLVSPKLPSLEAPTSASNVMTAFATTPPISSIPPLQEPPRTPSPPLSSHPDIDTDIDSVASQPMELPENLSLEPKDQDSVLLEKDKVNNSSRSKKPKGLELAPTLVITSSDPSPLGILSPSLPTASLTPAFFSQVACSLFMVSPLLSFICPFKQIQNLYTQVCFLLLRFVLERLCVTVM
# In short: as §1
# ETV2 = biological target: T10, ETV2 (Homo sapiens, UniProt O00321 1-342); conditions: protein: recombinant; tags: N-terminal GST; dsDNA, one strand shown
# T10 sequence: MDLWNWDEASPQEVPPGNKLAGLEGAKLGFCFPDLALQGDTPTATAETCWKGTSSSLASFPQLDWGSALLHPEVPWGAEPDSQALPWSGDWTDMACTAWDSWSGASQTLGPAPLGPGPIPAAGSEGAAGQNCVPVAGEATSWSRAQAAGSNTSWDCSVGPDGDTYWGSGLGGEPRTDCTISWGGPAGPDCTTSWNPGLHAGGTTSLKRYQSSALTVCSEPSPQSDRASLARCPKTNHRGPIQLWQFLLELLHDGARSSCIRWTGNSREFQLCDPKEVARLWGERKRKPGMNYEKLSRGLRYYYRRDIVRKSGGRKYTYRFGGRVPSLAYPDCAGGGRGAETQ
# In short: as §1
# ELF3 = biological target: T11, ELF3 (Homo sapiens, UniProt P78545 1-371); conditions: protein: recombinant; tags: N-terminal GST; dsDNA, one strand shown
# T11 sequence: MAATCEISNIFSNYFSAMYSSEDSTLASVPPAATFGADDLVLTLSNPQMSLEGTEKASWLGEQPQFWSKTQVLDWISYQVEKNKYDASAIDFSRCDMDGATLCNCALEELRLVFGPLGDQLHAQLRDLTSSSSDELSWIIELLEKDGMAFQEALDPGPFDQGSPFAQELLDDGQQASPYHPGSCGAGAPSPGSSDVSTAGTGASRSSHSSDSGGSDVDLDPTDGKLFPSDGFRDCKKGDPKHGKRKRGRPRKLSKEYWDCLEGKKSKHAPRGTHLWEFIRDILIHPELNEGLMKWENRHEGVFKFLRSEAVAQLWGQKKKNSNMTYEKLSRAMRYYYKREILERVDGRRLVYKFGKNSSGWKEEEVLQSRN
# In short: as §1
# CRX = CRX (Homo sapiens, UniProt O43186 1-299); conditions: protein: recombinant; tags: N-terminal GST; dsDNA, one strand shown
# In short: as §1
# ETV1 = ETV1 (Homo sapiens, UniProt P50549 1-477); conditions: protein: recombinant; tags: N-terminal GST; dsDNA, one strand shown
# In short: as §1
# Sequence of ELF4 (Q99607 whole entry): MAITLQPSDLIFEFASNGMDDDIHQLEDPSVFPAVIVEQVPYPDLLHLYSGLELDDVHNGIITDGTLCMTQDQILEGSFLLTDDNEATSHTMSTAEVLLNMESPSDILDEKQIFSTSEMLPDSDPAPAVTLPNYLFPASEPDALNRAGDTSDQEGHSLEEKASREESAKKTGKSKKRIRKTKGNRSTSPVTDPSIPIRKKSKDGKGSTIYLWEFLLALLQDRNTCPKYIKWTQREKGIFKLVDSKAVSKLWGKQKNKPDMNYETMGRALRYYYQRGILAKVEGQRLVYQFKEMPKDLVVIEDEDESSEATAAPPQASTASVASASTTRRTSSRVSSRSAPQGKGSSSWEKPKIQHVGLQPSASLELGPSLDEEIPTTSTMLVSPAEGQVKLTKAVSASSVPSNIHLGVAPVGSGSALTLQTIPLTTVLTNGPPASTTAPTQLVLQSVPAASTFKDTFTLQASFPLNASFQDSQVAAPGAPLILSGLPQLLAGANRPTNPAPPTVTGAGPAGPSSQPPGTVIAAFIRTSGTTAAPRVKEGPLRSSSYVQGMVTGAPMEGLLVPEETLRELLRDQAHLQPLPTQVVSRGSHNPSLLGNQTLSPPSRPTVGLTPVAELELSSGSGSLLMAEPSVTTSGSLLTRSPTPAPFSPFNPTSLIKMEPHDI
# Sequence of HSF1 (Q00613 whole entry): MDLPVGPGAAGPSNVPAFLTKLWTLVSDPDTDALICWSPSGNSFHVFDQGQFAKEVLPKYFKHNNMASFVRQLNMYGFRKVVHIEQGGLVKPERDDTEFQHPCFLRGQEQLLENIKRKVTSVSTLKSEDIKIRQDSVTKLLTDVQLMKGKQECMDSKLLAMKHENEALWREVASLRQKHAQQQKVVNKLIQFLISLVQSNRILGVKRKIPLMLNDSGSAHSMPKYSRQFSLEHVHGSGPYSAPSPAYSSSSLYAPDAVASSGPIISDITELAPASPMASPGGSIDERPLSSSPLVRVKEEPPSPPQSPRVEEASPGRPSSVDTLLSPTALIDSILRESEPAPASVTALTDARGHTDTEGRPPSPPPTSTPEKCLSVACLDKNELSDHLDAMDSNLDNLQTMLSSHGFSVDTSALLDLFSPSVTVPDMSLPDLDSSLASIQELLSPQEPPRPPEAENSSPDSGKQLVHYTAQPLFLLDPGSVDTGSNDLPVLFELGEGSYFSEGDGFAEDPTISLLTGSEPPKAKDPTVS
# Sequence of ETV1 (P50549 whole entry): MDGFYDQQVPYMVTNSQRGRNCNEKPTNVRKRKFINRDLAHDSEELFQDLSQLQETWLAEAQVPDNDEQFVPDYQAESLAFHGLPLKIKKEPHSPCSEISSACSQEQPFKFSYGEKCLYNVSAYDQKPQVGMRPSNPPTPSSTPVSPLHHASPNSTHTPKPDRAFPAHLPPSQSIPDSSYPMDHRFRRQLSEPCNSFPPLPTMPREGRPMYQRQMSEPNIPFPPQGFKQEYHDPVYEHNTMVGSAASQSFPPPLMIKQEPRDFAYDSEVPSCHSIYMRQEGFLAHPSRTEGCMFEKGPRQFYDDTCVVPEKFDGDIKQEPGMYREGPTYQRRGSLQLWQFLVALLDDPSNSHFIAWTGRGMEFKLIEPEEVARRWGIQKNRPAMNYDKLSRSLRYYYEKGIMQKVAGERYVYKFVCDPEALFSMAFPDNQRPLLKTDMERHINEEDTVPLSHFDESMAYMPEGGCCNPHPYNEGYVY
# Sequence of SPIB (Q01892 whole entry): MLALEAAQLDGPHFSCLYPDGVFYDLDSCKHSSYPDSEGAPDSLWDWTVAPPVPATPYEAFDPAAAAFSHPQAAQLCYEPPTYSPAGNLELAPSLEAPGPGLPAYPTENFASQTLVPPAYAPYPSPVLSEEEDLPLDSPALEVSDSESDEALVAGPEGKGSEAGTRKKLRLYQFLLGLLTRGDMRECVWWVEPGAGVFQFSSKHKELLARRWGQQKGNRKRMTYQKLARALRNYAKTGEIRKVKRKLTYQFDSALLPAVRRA
# Sequence of ETV5 (P41161 whole entry): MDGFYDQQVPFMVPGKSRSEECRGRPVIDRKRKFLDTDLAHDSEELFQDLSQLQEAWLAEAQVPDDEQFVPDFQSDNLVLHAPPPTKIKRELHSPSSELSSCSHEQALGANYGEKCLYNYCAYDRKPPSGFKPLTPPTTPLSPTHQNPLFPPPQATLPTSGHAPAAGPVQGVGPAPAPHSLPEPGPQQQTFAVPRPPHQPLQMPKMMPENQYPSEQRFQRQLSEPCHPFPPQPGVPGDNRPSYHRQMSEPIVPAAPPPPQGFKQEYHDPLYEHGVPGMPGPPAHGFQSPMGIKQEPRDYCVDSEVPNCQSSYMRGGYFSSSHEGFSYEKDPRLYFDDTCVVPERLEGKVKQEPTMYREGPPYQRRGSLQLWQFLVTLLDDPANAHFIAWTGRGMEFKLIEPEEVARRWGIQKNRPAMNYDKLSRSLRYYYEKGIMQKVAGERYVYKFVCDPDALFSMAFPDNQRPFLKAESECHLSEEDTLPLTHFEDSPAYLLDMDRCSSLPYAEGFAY
# Sequence of ELF1 (P32519 whole entry): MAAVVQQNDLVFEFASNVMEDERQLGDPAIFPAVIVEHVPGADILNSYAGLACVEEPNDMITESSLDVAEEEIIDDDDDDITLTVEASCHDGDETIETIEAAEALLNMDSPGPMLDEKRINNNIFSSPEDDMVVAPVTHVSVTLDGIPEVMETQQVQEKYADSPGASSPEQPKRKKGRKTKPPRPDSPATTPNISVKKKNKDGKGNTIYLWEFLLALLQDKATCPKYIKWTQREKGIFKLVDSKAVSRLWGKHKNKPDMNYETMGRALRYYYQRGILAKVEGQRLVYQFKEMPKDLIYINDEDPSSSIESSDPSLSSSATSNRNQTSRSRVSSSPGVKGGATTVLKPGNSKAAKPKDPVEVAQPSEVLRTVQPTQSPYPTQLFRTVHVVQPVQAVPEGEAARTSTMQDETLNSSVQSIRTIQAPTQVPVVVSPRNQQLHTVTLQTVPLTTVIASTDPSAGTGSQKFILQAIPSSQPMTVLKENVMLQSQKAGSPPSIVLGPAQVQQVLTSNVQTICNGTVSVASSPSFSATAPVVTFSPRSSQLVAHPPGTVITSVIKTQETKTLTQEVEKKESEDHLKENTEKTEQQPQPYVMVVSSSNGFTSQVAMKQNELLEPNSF
# Sequence of CRX (O43186 whole entry): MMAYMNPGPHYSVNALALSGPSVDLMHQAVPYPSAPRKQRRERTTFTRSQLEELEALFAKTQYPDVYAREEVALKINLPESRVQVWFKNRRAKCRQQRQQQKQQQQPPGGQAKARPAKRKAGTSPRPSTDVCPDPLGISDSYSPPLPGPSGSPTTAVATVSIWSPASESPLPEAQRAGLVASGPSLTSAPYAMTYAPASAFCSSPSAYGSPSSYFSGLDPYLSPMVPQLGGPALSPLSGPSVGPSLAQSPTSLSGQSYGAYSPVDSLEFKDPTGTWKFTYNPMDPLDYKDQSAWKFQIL
sequence,measurement,setting,value
ATAGTT,binding signal,FLI1,"1.18 fold enrichment (6-mer frequency, TF over GST control)"
same,binding signal,ELK1,"1.16 fold enrichment (6-mer frequency, TF over GST control)"
same,binding signal,GABPA,"1.16 fold enrichment (6-mer frequency, TF over GST control)"
same,binding signal,ERG,"1.18 fold enrichment (6-mer frequency, TF over GST control)"
same,binding signal,ELF1,"1.16 fold enrichment (6-mer frequency, TF over GST control)"
same,binding signal,EHF,"1.18 fold enrichment (6-mer frequency, TF over GST control)"
same,binding signal,SPI1,"1.11 fold enrichment (6-mer frequency, TF over GST control)"
same,binding signal,SPIB,"1.2 fold enrichment (6-mer frequency, TF over GST control)"
same,binding signal,ELK3,"1.11 fold enrichment (6-mer frequency, TF over GST control)"
same,binding signal,FEV,"1.11 fold enrichment (6-mer frequency, TF over GST control)"
same,binding signal,ETV5,"1.25 fold enrichment (6-mer frequency, TF over GST control)"
same,binding signal,HSF1,"1.15 fold enrichment (6-mer frequency, TF over GST control)"
same,binding signal,SPIC,"1.14 fold enrichment (6-mer frequency, TF over GST control)"
same,binding signal,ELF4,"1.18 fold enrichment (6-mer frequency, TF over GST control)"
same,binding signal,ELK4,"1.39 fold enrichment (6-mer frequency, TF over GST control)"
same,binding signal,ETV2,"1.14 fold enrichment (6-mer frequency, TF over GST control)"
same,binding signal,ELF3,"1.29 fold enrichment (6-mer frequency, TF over GST control)"
same,binding signal,CRX,"1.1 fold enrichment (6-mer frequency, TF over GST control)"
same,binding signal,ETV1,"1.11 fold enrichment (6-mer frequency, TF over GST control)"
